# Shown are actives, neighbours in structure and some others; about 8.1% of the full set was active somewhere.
# Shh pathway inh = Hedgehog pathway signaling inhibitors, primary screen, luminescence, Shh-LIGHT2 cells, Gli-luciferase. Shh-LIGHT2 Gli-luciferase reporter, 30 h. inhibition, % (no concentration beside the values). AID 2313, 2010. 22,000 compounds, 2.1% hits;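 active = mean inhibition across valid replicates above about 65%, limit read from the data; inconclusive = mean under the limit, yet half or more replicates past it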;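 note: pathway switched on by Shh-conditioned medium diluted 1 in 25 in low serum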
# NOMO-1 viab = NOMO-1 AML cell viability reduction, primary screen, STK33 inhibitor project, CellTiter-Glo luminescence; 37,000 compounds, 7.5% hits; AID 2330, 2010; NOMO-1 AML viability, 72 h; inhibition, % (concentration not given with the values); in the data active = inhibition above about 80%; inconclusive = no clear call, values can overlap the other calls
# MITF inhib = inhibitors of MITF, primary screen, MITF inhibitor project, cell-based, luminescence; TRPM1 promoter luciferase, 24 h; inhibition, % (concentration not given with the values); 37,000 compounds, 0.28% hits; AID 2240, 2010; in the data active = inhibition above about 85%; inconclusive = no clear call, values can overlap the other calls; inactive = below about 68%;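 note: human melanocyte line stably carrying TRPM1 promoter luciferase reporter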
# The depositor's hits bear a star; ? = inconclusive; nt = no result shown.
SMILES,Shh pathway inh,NOMO-1 viab,MITF inhib
COc1ccc(S(=O)(=O)Nc2cccc3c2O[C@@H](CN(C)Cc2ccc(C(=O)Nc4ccccc4N)cc2)[C@H](C)CN([C@H](C)CO)C3=O)cc1,nt,72,-2
COc1cc2c(cc1O)C(=O)CC1C(C)(C)C(=O)CCC21C (centres undefined),-16,7,-10
CCc1nc(SCC(=O)N(c2ccccc2)c2ccccc2)n[nH]1,nt,30,6
COc1ccc(C(C)NC(=O)c2cc(-c3ccccn3)nc3ccc(Br)cc23)cc1OC (centres undefined),nt,90*,55
C[C@@H]1CN([C@H](C)CO)C(=O)c2cccc(NC(=O)Nc3ccc(F)cc3)c2O[C@@H]1CN(C)CC1CCCCC1,8,9,-36
O=C1CC(c2ccccc2)Oc2ccc(Cl)cc21 (centres undefined),-48,115*,-16
NC(=O)CN(c1cc(Cl)ccc1Cl)S(=O)(=O)c1ccccc1,nt,13,-9
C[C@H]1CN([C@@H](C)CO)C(=O)c2cccc(NC(=O)c3nc4ccccc4s3)c2O[C@@H]1CN(C)Cc1ccc(Cl)c(Cl)c1,53,86*,36
O=C(c1ccccc1)c1ccc(OCC(O)Cn2cnc3ccccc32)cc1 (centres undefined),nt,73,50
C[C@@H]1CCCCO[C@@H](CN(C)Cc2ccc3c(c2)OCO3)[C@@H](C)CN([C@H](C)CO)C(=O)c2cc(NS(=O)(=O)c3cccs3)ccc2O1,74*,29,0
COC1C(OC)N(S(=O)(=O)c2ccc(C)cc2)CCN1S(=O)(=O)c1ccc(C)cc1 (centres undefined),15,7,-2
C[C@@H]1CN([C@H](C)CO)C(=O)Cc2cc(NC(=O)NC3CCCCC3)ccc2O[C@@H]1CN(C)Cc1ccncc1,-26,10,-5
COc1ccc(CN(C)C[C@H]2Oc3ccc(NC(=O)Nc4ccc(C(F)(F)F)cc4)cc3C(=O)N([C@@H](C)CO)C[C@H]2C)cc1,45,126*,-5
C[C@H]1CN([C@@H](C)CO)C(=O)c2cccc(NS(=O)(=O)c3ccc(F)cc3)c2O[C@@H]1CN(C)Cc1ccc(Oc2ccccc2)cc1,-1,59,29
CC(C(=O)NC1CCCCC1)N(c1ccc(Cl)cc1)S(C)(=O)=O (centres undefined),nt,6,-4
C[C@H](CO)N1C[C@H](C)[C@H](CN(C)Cc2ccccc2)Oc2ccc(NC(=O)Nc3cccc4ccccc34)cc2CC1=O,20,18,10
C[C@@H]1CN([C@@H](C)CO)C(=O)c2cccc(NC(=O)Nc3ccc4c(c3)OCO4)c2O[C@H]1CN(C)Cc1ccc(Cl)c(Cl)c1,12,102*,41
C[C@@H]1CN([C@H](C)CO)C(=O)c2cccc(NC(=O)Nc3ccc4c(c3)OCO4)c2O[C@H]1CN(C)Cc1ccccc1,15,97*,18
CCc1nnc(NC(=O)CSc2nc(-c3ccccc3)cc(C(F)(F)F)c2C#N)s1,6,5,2
C[C@@H]1O[C@@H](O[C@H]2[C@H](O)[C@@H](O)[C@H](O[C@H]3[C@H](O[C@H]4CC[C@@]5(C)C(=CC[C@H]6C7C[C@@H]8O[C@]9(CC[C@@](C)(CO[C@@H]%10O[C@H](CO)[C@@H](O)[C@H](O)[C@H]%10O)O9)[C@H](C)C8[C@@]7(C)CCC65)C4)O[C@H](CO)[C@@H](O)[C@@H]3O)O[C@@H]2CO)[C@H](O)[C@H](O)[C@H]1O (some centres undefined),97*,nt,nt
C[C@H]1CN([C@@H](C)CO)C(=O)c2cccc(NS(=O)(=O)c3ccc(F)cc3)c2O[C@@H]1CN(C)S(=O)(=O)c1cn(C)cn1,-20,3,-10
C[C@H]1CN([C@@H](C)CO)C(=O)Cc2cc(NC(=O)Nc3ccc(F)cc3)ccc2O[C@H]1CN(C)Cc1ccc(-c2ccccc2)cc1,1,110*,-10
COc1ccc(S(=O)(=O)N(C)C[C@H]2Oc3c(NC(=O)C4CC4)cccc3C(=O)N([C@@H](C)CO)C[C@H]2C)cc1,4,30,1
COc1ccc2nc(Nc3nc(CSc4ccc(Cl)cc4)cc(=O)[nH]3)nc(C)c2c1,nt,84*,-3
CC(=O)NCCCN(CCCCN(CCCNC(=O)/C=C/c1ccc(O)cc1)C(C)=O)C(=O)/C=C/c1ccc(O)cc1,-42,-1,-62
SMILES,Shh pathway inh,NOMO-1 viab,MITF inhib
C[C@@H]1CN([C@@H](C)CO)C(=O)Cc2cc(NC(=O)Nc3ccc(C(F)(F)F)cc3)ccc2O[C@@H]1CN(C)Cc1ccc(C(F)(F)F)cc1,nt,124*,2
C[C@H]1CN([C@@H](C)CO)C(=O)Cc2cc(NS(=O)(=O)c3ccc(Cl)cc3)ccc2O[C@@H]1CN(C)Cc1ccc(-c2ccccc2)cc1,15,124*,18
C[C@@H]1CN([C@H](C)CO)C(=O)c2cccc(NC(=O)CCCCCC(=O)Nc3ccccc3N)c2O[C@@H]1CN(C)Cc1ccc(Cl)c(Cl)c1,nt,134*,31
COc1ccc(-c2nc3cc(C(C)C)ccc3o2)cc1NC(=O)COc1ccc(C)cc1,nt,19,8
CCCc1ccc(O)c(N)c1,26,124*,15
C[C@H](CO)N1C[C@H](C)[C@@H](CN(C)Cc2ccc(-c3ccccc3)cc2)Oc2ccc(N(C)C)cc2C1=O,10,24,8
CCn1c(SCC(N)=O)nnc1-c1ccncc1,nt,-10,-6
Cc1ccc(Cl)cc1N(CC(=O)Nc1ccc(I)cc1)S(C)(=O)=O,nt,66,32
CC(C)NC(=O)Nc1ccc2c(c1)CC(=O)N([C@@H](C)CO)C[C@H](C)[C@@H](CN(C)Cc1ccc(-c3ccccc3)cc1)O2,-7,18,6
Cc1noc(C)c1S(=O)(=O)Nc1cccc2c1O[C@H](CN(C)Cc1ccc(C(=O)Nc3ccccc3N)cc1)[C@H](C)CN([C@H](C)CO)C2=O,nt,118*,11
C[C@H]1CN([C@@H](C)CO)C(=O)c2cc(NS(=O)(=O)c3ccccc3)ccc2O[C@H]1CN(C)Cc1ccc(Cl)c(Cl)c1,nt,73,30
O=C(CN1C(=O)c2ccccc2S1(=O)=O)Nc1ccccc1C(=O)N1CCCC1,nt,17,5
C[C@H]1CN([C@@H](C)CO)C(=O)c2cccc(NC(=O)c3nc4ccccc4s3)c2O[C@@H]1CN(C)Cc1ccc2c(c1)OCO2,58,57,62
Cc1cc(C)c(C#N)c(SCCS(=O)(=O)c2nc3ccccc3s2)n1,nt,128*,38
C[C@H]1CN([C@@H](C)CO)C(=O)Cc2cc(NC(=O)Nc3ccccc3)ccc2O[C@H]1CN(C)Cc1ccccc1,26,65,-14
Cc1cccc(C)c1OCC(=O)NCc1cccnc1,nt,2,-1
Cc1cc(C)c2oc(-c3ccc(NC(=O)COc4ccccc4[N+](=O)[O-])cc3)nc2c1,nt,32,-15
C[C@H](CO)N1C[C@H](C)[C@@H](CN(C)Cc2ccc(Oc3ccccc3)cc2)Oc2ccc(NS(=O)(=O)c3ccc(F)cc3)cc2C1=O,nt,58,12
C[C@@H]1CN([C@@H](C)CO)C(=O)c2cccc(NC(=O)Nc3ccccc3)c2O[C@@H]1CN(C)Cc1ccc(Cl)c(Cl)c1,14,116*,-13
C[C@@H]1CN([C@H](C)CO)C(=O)c2cccc(NS(=O)(=O)c3ccc(F)cc3)c2O[C@@H]1CN(C)Cc1ccc(C(=O)Nc2ccccc2N)cc1,nt,127*,6
O=C1c2ccc(O)cc2C(=O)c2ccc(O)cc21,-5,14,-40
